Inconclusive results are not listed. The source made the active and inactive calls. How the source made its calls: active means hit-call score of the fitted dose curve at least 0.9, where 1 is the maximum; inconclusive means response in the unintended direction; inactive means score below 0.9.
What was measured:
[1] = molecular target: Estrogen receptor (Homo sapiens) (UniProt P03372); experiment: OT_ER_ERaERa_1440: Odyssey Thera (OT) 24-hour HEK293T Protein-Complementation Assay for Estrogen Receptor-alpha/-alpha Homodimer (AID 2283349);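 further: hits raise fluorescence above DMSO for agonists and antagonists alike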
Chain of Estrogen receptor (Homo sapiens) (P03372 whole entry, looked up, the tested form may be a part): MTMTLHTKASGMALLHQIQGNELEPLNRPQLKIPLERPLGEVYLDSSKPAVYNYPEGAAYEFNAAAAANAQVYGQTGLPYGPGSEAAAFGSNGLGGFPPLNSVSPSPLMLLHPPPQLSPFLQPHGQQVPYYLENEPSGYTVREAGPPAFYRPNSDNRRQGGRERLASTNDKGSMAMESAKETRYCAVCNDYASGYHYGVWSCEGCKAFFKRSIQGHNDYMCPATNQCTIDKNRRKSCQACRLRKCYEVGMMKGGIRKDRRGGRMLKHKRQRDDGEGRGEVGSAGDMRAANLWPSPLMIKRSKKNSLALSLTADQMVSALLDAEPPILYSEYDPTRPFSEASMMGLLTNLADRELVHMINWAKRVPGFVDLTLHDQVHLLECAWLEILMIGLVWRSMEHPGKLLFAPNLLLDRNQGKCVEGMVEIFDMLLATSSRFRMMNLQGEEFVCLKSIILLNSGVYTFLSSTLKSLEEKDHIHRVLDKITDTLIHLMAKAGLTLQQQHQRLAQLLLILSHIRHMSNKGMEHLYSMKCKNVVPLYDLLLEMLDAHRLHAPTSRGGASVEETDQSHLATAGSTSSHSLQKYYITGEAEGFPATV
How it was run: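 Cells (HEK293T) carrying the fragment-tagged ERα LBD (aa 310-547) pair are treated with chemical for 24 hours. Nuclear and/or cytoplasmic fluorescence is then quantified on a laser scanning cytometer. Activity is scored as signal gain against DMSO.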

[2] = molecular target: bovine Estrogen Receptor (ER), ESR1 (gene 407238) (UniProt P49884); experiment: NVS_NR_bER: NovaScreen (NVS) Nuclear Receptor Binding Assay for bovine Estrogen Receptor (ER) (AID 2283345);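 further: actives lower the bound radioligand count which means they displace the ER ligand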
Chain of bovine Estrogen Receptor (ER), ESR1 (gene 407238) (P49884 whole entry, looked up): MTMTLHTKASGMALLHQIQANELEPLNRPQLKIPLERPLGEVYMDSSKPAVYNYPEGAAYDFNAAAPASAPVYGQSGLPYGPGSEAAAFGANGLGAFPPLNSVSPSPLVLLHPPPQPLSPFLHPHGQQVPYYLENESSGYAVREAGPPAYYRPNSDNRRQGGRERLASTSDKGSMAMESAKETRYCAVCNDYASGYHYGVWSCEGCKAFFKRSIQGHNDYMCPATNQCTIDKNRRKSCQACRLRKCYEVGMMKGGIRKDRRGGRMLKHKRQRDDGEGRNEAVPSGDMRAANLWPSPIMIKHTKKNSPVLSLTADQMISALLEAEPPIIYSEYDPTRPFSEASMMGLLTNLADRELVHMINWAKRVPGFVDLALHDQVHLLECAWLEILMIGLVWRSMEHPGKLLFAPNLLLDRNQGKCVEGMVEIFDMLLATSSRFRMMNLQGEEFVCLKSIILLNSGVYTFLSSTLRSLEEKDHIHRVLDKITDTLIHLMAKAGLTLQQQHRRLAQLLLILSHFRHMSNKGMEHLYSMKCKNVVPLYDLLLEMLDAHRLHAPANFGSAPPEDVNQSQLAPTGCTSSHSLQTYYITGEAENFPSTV
How it was run: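 Cell-free radioligand binding with receptor from bovine uterine membranes, read by scintillation counting 18 h after dosing. Loss of specific binding was scored against DMSO; primary screen at 25 uM in duplicate, actives then run as concentration series.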

[3] = molecular target: Estrogen receptor (Homo sapiens) (UniProt P03372); experiment: NVS_NR_hER: NovaScreen (NVS) Nuclear Receptor Binding Assay for human Estrogen Receptor (ER) (AID 2283348)
How it was run: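 MCF7-derived receptor extract, radiolabelled ligand, competitive displacement. Read: scintillation counts at 18 h. DMSO = negative control/baseline. Primary 25 uM duplicate; follow-up concentration–response.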

[4] = molecular target: Estrogen receptor (Homo sapiens) (UniProt P03372); experiment: OT_ER_ERaERa_0480: Odyssey Thera (OT) 8-hour HEK293T Protein-Complementation Assay for Estrogen Receptor-alpha/-alpha Homodimer (AID 2283351);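 further: rise in fluorescence from reassembled reporter fragments on ERα LBD homodimer in nucleus or whole cell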
How it was run: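 Read-out: fluorescence intensity rise relative to DMSO, nuclear for agonists, nuclear plus cytoplasmic for antagonists. Construct is the ERα LBD (aa 310-547) homodimer fragment-complementation pair, stably expressed in HEK293T; exposure 8 h.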

[5] = molecular target: Estrogen receptor (Homo sapiens) + Estrogen receptor beta (Homo sapiens) (UniProt P03372+Q92731); experiment: OT_ER_ERaERb_0480: Odyssey Thera (OT) 8-hour HEK293T Protein-Complementation Assay for Estrogen Receptor-alpha/-beta Heterodimer (AID 2283352)
Chain of Estrogen receptor (Homo sapiens) + Estrogen receptor beta (Homo sapiens) (P03372 whole entry, looked up, the tested form may be a part): as the sequence (P03372 whole entry, looked up, the tested form may be a part) above
Chain of Estrogen receptor (Homo sapiens) + Estrogen receptor beta (Homo sapiens) (Q92731 whole entry, looked up, the tested form may be a part): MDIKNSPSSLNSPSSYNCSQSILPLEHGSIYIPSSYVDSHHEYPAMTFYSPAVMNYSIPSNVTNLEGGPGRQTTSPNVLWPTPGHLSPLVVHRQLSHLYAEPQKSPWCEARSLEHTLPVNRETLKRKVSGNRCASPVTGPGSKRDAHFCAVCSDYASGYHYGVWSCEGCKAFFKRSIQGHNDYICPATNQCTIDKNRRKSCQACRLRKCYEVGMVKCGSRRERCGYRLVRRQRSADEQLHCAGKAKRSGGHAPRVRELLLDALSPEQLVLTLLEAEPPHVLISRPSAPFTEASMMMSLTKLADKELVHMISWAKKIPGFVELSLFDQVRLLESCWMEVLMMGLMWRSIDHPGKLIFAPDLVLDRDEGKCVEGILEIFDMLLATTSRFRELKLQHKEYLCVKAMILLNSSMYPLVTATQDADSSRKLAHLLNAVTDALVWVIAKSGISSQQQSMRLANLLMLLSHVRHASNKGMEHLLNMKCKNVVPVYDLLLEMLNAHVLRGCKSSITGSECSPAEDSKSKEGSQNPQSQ
How it was run: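 Human HEK293T cells were treated for 8 hours and receptor heterodimerisation was detected through reconstitution of a fluorescent reporter split between ER-alpha and ER-beta ligand-binding domains. Activity was analysed as gain of signal against DMSO.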

[6] = molecular target: chimpanzee Androgen Receptor (AR), AR (gene 747460) (UniProt O97775); experiment: NVS_NR_cAR: NovaScreen (NVS) Nuclear Receptor Binding Assay for chimpanzee Androgen Receptor (AR) (AID 2283346);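 further: radioligand displacement from AR measured by scintillation counting in a cell-free assay; a loss of bound radioligand signal versus DMSO counts as binding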
Chain of chimpanzee Androgen Receptor (AR), AR (gene 747460) (O97775 whole entry, looked up): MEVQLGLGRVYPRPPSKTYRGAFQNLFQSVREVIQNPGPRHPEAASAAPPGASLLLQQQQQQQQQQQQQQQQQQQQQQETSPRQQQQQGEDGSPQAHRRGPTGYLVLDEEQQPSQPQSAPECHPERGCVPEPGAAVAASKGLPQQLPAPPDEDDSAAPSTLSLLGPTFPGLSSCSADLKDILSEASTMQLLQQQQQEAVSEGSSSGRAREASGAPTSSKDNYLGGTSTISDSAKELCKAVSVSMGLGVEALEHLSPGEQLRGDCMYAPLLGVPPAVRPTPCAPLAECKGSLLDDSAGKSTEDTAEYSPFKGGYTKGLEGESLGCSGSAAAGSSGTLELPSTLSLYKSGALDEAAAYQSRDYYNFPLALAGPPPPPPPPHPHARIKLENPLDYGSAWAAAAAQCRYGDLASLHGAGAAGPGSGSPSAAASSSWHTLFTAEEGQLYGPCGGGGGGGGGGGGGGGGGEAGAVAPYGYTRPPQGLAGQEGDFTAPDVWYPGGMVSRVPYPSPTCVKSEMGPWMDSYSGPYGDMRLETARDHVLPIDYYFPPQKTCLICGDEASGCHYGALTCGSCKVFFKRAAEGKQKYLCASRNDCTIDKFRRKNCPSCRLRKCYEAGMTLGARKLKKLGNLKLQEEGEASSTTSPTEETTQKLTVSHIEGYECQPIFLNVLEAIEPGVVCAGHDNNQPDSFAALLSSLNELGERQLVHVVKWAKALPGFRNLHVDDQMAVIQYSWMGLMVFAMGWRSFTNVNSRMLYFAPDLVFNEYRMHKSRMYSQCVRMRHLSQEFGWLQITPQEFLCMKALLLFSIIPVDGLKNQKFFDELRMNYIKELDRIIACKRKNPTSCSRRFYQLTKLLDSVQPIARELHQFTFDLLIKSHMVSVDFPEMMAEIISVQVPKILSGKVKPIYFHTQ
How it was run: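 Radioligand binding to chimpanzee AR expressed in Sf9/Sf21 cells, cell-free, measured 72 h after dosing by lysate-based scintillation counting. Loss of signal vs DMSO; initial duplicate screen at 25 uM, actives retested in concentration series.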

[7] = molecular target: Bile acid receptor (Homo sapiens) (UniProt Q96RI1); experiment: NVS_NR_hFXR_Antagonist: NovaScreen (NVS) Nuclear Receptor Binding Assay for human Farnesoid X Receptor Antagonism (FXR) (AID 2283350)
Chain of Bile acid receptor (Homo sapiens) (Q96RI1 whole entry, looked up): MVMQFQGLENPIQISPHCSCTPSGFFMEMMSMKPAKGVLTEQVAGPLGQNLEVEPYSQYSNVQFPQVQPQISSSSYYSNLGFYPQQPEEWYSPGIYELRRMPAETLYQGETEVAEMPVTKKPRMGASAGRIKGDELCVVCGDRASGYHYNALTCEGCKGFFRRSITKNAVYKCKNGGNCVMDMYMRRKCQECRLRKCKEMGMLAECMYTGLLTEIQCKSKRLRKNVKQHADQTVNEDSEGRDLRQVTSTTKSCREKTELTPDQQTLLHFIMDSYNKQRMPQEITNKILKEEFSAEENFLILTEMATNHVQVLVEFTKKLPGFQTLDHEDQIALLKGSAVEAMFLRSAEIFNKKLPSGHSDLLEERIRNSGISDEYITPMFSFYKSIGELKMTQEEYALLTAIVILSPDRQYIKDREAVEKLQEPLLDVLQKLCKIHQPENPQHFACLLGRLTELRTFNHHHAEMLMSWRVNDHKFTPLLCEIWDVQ
How it was run: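 Antagonist-format time-resolved FRET binding assay with extracted human receptor protein, read 1 hour after compound addition. Compounds first screened at 25 uM in duplicate, then actives tested in concentration series, with loss of signal relative to DMSO.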

Question: `Cc1cn([C@H]2C[C@H](N=[N+]=[N-])[C@@H](CO)O2)c(=O)[nH]c1=O` was tested. Which outcome [1] did it give?
Answer: inactive

Question: Which outcome [2] does the source give for `CCCCCCCCCCCO` here?
Answer: inactive

Question: What about the outcome [3] of the same molecule?
Answer: inactive

Question: And the outcome [1]?
Answer: inactive

Question: And the outcome [4]?
Answer: inactive

Question: What about the outcome [5] of the same molecule?
Answer: inactive

Question: `O=C(O)c1ccccc1-n1cc(C(=O)O)c(=O)c2cc(Nc3c(F)cc(F)cc3Cl)c(Cl)cc21` was tested. Which outcome [1] did it give?
Answer: inactive

Question: And the outcome [5]?
Answer: inactive

Question: With `O=C=NCCCCCCN=C=O` as the molecule, how does the outcome [1] read?
Answer: inactive

Question: And the outcome [4]?
Answer: inactive

Question: And the outcome [5]?
Answer: inactive

Question: `O=C(OCCCCCCOC(=O)c1ccccc1)c1ccccc1` was tested. Which outcome [1] did it give?
Answer: inactive

Question: And the outcome [4]?
Answer: inactive

Question: For `O=c1ccc2ccccc2o1`, which outcome [1] is on record?
Answer: inactive

Question: What about the outcome [4] of the same molecule?
Answer: inactive

Question: And the outcome [5]?
Answer: inactive

Question: For `OCCO`, which outcome [1] is on record?
Answer: inactive

Question: What about the outcome [4] of the same molecule?
Answer: inactive

Question: Which outcome [6] does the source give for `O=C1CCC(C2CCCCC2)CC1` here?
Answer: inactive

Question: Which outcome [1] does the source give for `CC[C@@H]1C[C@H](N(Cc2cc(C(F)(F)F)cc(C(F)(F)F)c2)C(C)=O)c2cc(C(F)(F)F)ccc2N1C(=O)OC(C)C` here?
Answer: inactive

Question: What does the source list for `CCCCCCCCOc1ccc(C(=O)c2ccccc2)c(O)c1`?
Answer: outcome [1]: inactive; outcome [4]: inactive

Question: Which results are given for `CC[C@H](NC(=O)c1cc(F)ccc1NS(=O)(=O)c1cccc2cccnc12)c1ccccc1`?
Answer: outcome [2]: inactive; outcome [3]: inactive; outcome [1]: inactive; outcome [4]: inactive; outcome [5]: inactive

Question: Which outcome [2] does the source give for `Cc1cc2c(cc1C(F)(F)F)N(C(=O)Nc1ccc(Oc3cccnc3C)nc1)CC2` here?
Answer: inactive

Question: What about the outcome [6] of the same molecule?
Answer: inactive

Question: What about the outcome [1] of the same molecule?
Answer: inactive

Question: And the outcome [4]?
Answer: inactive

Question: Which results are given for `CCCC(=O)OCCC(C)C`?
Answer: outcome [1]: inactive; outcome [4]: inactive

Question: What does the source list for `CCO[Si](CCCNC(N)=O)(OCC)OCC`?
Answer: outcome [1]: inactive; outcome [7]: inactive; outcome [4]: inactive; outcome [5]: inactive

Question: For `CCCOC(=O)c1cc(O)c(O)c(O)c1`, which outcome [2] is on record?
Answer: inactive

Question: And the outcome [3]?
Answer: inactive

Question: What about the outcome [1] of the same molecule?
Answer: inactive

Question: And the AC50 [4]?
Answer: 50 µM (active)

Question: What about the AC50 [5] of the same molecule?
Answer: 39.8 µM (active)

Question: Which results are given for `c1ccc2ccccc2c1`?
Answer: outcome [3]: inactive; outcome [1]: inactive; outcome [4]: inactive

Question: What does the source list for `COCC(C)OCC(C)OCC(C)O` (configuration not stated)?
Answer: outcome [1]: inactive; outcome [4]: inactive

Question: Which outcome [6] does the source give for `O=c1c(-c2ccc(O)cc2)coc2cc(O)cc(O)c12` here?
Answer: inactive

Question: What about the outcome [7] of the same molecule?
Answer: inactive

Question: What does the source list for `O=c1[nH]sc2ccccc12`?
Answer: outcome [1]: inactive; outcome [7]: inactive; outcome [4]: inactive
